Results on 38 compounds are retold here after PubChem BioAssay (NCI).

This is part of a sample that, as a whole, favours compounds with a hit. Of some 83,000 tested, about 20% had one in any assay.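 Cells were grown in 96-well plates and exposed to the test compound at a single concentration for 48 hours; results are reported as percent growth, with values below 10 considered active.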 A number with no mark means an inactive call. Active and inactive are the calls of the source.

One experiment relates to MCF7 breast. Put plainly: NCI-60 one-dose screen, 48 h (100 = growth as untreated, 0 = no growth, -100 = all killed). The settings on record: 10 µM unless noted.
For `COc1ccc(-c2nc(SCC(C)C)nc(N/N=C\c3cccc([N+](=O)[O-])c3)c2C#N)cc1`, the growth is 61.6%.

Take `C=C1C(=O)O[C@@H]2C[C@@H](C)CCC(=O)[C@](C)(OC(C)=O)C[C@H](OC(=O)/C(C)=C\C)[C@@H]12`: the growth was 35.1%.

For `C=C1C(=O)O[C@@H]2C[C@@H](C)/C=C\C(=O)[C@](C)(OC(C)=O)C[C@H](OC(=O)/C(C)=C\C)[C@@H]12`, the growth is 11.2%.

Turning to `CCCCCCNC(=O)Oc1ccc(/C(=C(/C)c2ccc(OC)cc2)c2ccc(OCCN3CCCC3)cc2)cc1`, the growth was 18.2%.

Turning to `CN(C)c1ccc(/C=N/Nc2nc(N/N=C/c3ccc(N(C)C)cc3)nc(N3CCOCC3)n2)cc1`, the growth was 54.8%.

As for `COc1ccc(-c2oc3cc(O)cc(O)c3c(=O)c2OC)cc1O`, the growth is 25.8%.

A further experiment relates to HCT-116 colon. Described as above. The following applies: 10 µM unless noted.
Turning to `O=C(COc1ccc(/C=C2\SC(=O)NC2=O)cc1)Nc1ccc(C(=O)/C=C/c2cc3ccccc3nc2Cl)cc1`, the growth was -57.2% (active).

Consider `CC(C)Sc1nc(NC2CC2)c(C#N)c(-c2ccccc2)n1`, for which the growth was 53.2%.

`O=C(COc1cccc2cccnc12)Nc1ccc(C(=O)/C=C/c2ccc(Cl)cc2)cc1`: the growth was 5.25% (active).

Turning to `Oc1ccc(CSc2nnc(-c3ccc(Br)cc3)n2-c2ccccc2)c2cccnc12`, the growth is 21.7%.

Regarding `COc1ccccc1N1CCN(C2=NN=C(c3cccc(Cl)c3)c3ccccc3C2)CC1`, the growth was 7.98% (active).

Regarding `O=C1/C(=C/c2ccc([N+](=O)[O-])cc2)SC(=Nc2ccccc2)N1Nc1ccccc1`, the growth is 26.9%.

For the compound `COc1ccc([C@H]2c3[nH]c4ccccc4c3C[C@@H]3C(=O)N(C4CCN(Cc5ccccc5)CC4)CC(=O)N23)c(OC)c1`, the growth was 56.8%.

`CC1OC(O[C@@H]2[C@H](O)C(CO)OC(O[C@H]3COC(O[C@H]4CC[C@]5(C)[C@H]6CC[C@]78OC[C@@]9(CCC(C)(C)C[C@H]97)[C@H](O)C[C@@]8(C)[C@]6(C)CC[C@H]5C4(C)C)[C@@H](OC4OC(CO)[C@@H](O)[C@@H](O)[C@@H]4O)[C@@H]3O)[C@H]2OC2OC[C@@H](O)[C@@H](O)[C@@H]2O)[C@@H](O)[C@@H](O)[C@H]1O` (some centres undefined): the growth was -80.1% (active).

On to `N#Cc1c(-c2cccs2)cc(-c2cnccn2)nc1SCC(=O)NNC(=S)Nc1ccc(F)cc1`, for which the growth was 102%.

With `O=C1NC(=O)c2c1c1c3ccccc3ccc1c1[nH]c3ccccc3c21`, the growth was 14.4%.

As for `COc1ccc(-c2ccc3c4c(cccc24)C(=O)N(N2C(=O)c4cccc5cccc(c45)C2=O)C3=O)cc1`, the growth is 96.8%.

For `NS(=O)(=O)c1ccc(Nc2nc(N/N=C/c3ccc(C(F)(F)F)cc3)nc(Nc3ccccc3)n2)cc1`, the growth is 9.73% (active).

Regarding `COc1cc(CNC(=O)/C=C/c2ccccc2)ccc1OCC(=O)NO`, the growth is 98.7%.

For the compound `NS(=O)(=O)c1ccc(Nc2nc(N/N=C/c3ccc(F)cc3)nc(Nc3ccccc3)n2)cc1`, the growth is 44.7%.

Take `C=C1C(=O)O[C@@H]2C[C@@H](C)[C@H](OC)CC(=O)[C@](C)(OC(C)=O)C[C@H](OC(=O)/C(C)=C\C)[C@@H]12`: the growth is 5.78% (active).

Regarding `O=C(c1ccc(O)cc1)[C@@H]1[C@@H]2CCCN2[C@@]2(C(=O)N(C(=O)c3ccc(F)cc3)c3ccccc32)[C@H]1c1ccc(F)cc1`, the growth was 91.4%.

In the case of `Cc1ccc(-n2cc(/C=C/C(=O)c3ccc(S(C)(=O)=O)cc3)c(-c3ccc(S(C)(=O)=O)cc3)n2)cc1`, the growth was 53.4%.

Consider `Cc1ccc(Cc2cnc(NC(=O)/C(C#N)=C/c3ccc(-c4ccc(Cl)cc4)o3)s2)cc1`, for which the growth is 88.9%.

As for `C=C(C)C(=O)O[C@H]1C[C@@]2(C)OC(=CC2=O)/C(C)=C\[C@H]2OC(=O)C(=C)[C@H]12`, the growth is -68.5% (active).

For `CCN(CC)CCN1C(=O)c2c(c3c4cc(Br)ccc4[nH]c3c3ccc4ccccc4c23)C1=O`, the growth was -80.1% (active).

As for `Oc1ccc(CSc2nnc(-c3ccc(Oc4ccccc4)cc3)o2)c2cccnc12`, the growth was 1.74% (active).

Regarding `O=C1c2c(c3c4cccnc4[nH]c3c3ccc4ccccc4c23)C(=O)N1CCN1CCOCC1`, the growth is 58.1%.

`O=c1[nH]c(CCl)nc2c1cnn2-c1ccccc1`: the growth is 94.9%.

On to `C=C1C(=O)O[C@@H]2/C=C(/C)C3=CC(=O)[C@@](C)(C[C@H](OC(=O)/C(C)=C\C)[C@@H]12)O3`, for which the growth is -53.3% (active).

For `O=C1CC2(CCOCC2)Oc2ncccc21`, the growth was 29%.

Regarding `O=C(Nc1ccc(F)cc1)c1cc(-c2ccc(F)cc2F)ccc1O`, the growth is 2.09% (active).

As for `COc1ccc(/C=N\NC(=O)c2ccc3nc(-c4ccc(Br)cc4)[nH]c3c2)cc1`, the growth is 12.5%.

`O=C(O)c1ccc(-n2cc(CNc3ccc(Cl)cc3)c(-c3ccc(F)cc3)n2)cc1`: the growth was 82.7%.

Regarding `COc1cc(/C=N/n2cnc3oc(-c4ccccc4)cc3c2=N)cc(CN2CCCC2)c1O`, the growth was -77.8% (active).

`CCOC(=O)c1c(NCC(=O)Nc2cccc(Cl)c2)sc2c1CCCC2`: the growth was 73.5%.

`Cc1ccc(-c2csc(N/N=C/c3nc4ccccc4n3C3CC3)n2)cc1`: the growth is 89.3%.

Consider `C#C[C@]1(O)CC[C@H]2[C@@H]3CC=C4c5sc(Nc6cccc(C)n6)nc5CC[C@]4(C)[C@H]3CC[C@@]21C`, for which the growth was 14.4%.

In the case of `COc1ccc(-c2nc(SCC(C)C)nc(N/N=C\c3cccc([N+](=O)[O-])c3)c2C#N)cc1`, the growth is 30.1%.

As to `C=C1C(=O)O[C@@H]2C[C@@H](C)CCC(=O)[C@](C)(OC(C)=O)C[C@H](OC(=O)/C(C)=C\C)[C@@H]12`, the growth is 25.3%.

As to `C=C1C(=O)O[C@@H]2C[C@@H](C)/C=C\C(=O)[C@](C)(OC(C)=O)C[C@H](OC(=O)/C(C)=C\C)[C@@H]12`, the growth is -70.3% (active).

As for `CCCCCCNC(=O)Oc1ccc(/C(=C(/C)c2ccc(OC)cc2)c2ccc(OCCN3CCCC3)cc2)cc1`, the growth is 31.4%.

On to `CN(C)c1ccc(/C=N/Nc2nc(N/N=C/c3ccc(N(C)C)cc3)nc(N3CCOCC3)n2)cc1`, for which the growth is 35.7%.

As to `COc1ccc(-c2oc3cc(O)cc(O)c3c(=O)c2OC)cc1O`, the growth was 12.4%.
